This note sets out measurements from PubChem BioAssay (NCATS).

Test [1] can be described thus: qHTS profiling for inhibitors of Plasmodium falciparum (3D7) proliferation (AID 743322).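 Further: infected erythrocytes exposed to compound for 72 h before lysis; 100% = DMSO vehicle wells and 0% = 0.29 µM artemisinin.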 Particulars: P. falciparum 3D7 proliferation; at 28.7 µM (top of the series). An outline of the steps:
(§1)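 Parasite DNA was quantified by SYBR Green I fluorescence (ex 485, em 535 nm) after overnight lysis in saponin/Triton buffer at room temperature. Cultures at 0.3% parasitemia and 2.5% hematocrit were first exposed to compound for 72 h at 37 C; signals were normalised to artemisinin (0.29 uM) and vehicle wells.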

A short description of test [2]: qHTS profiling for inhibitors of Plasmodium falciparum (DD2) proliferation (AID 743323). Particulars: lower = more inhibition; at 28.7 µM (top of the series). A digest of the protocol:
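SYBR Green fluorescence (ex 485, em 535 nm) of lysed cultures gives parasite DNA content; wells normalized to artemisinin (0.29 uM) and DMSO controls. Infected red cells: 0.3% parasitemia, 2.5% hematocrit, 72 h, 37 C.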
Background: In qHTS, concentration-response curves come from the screen itself.

Test [3] is described as follows: qHTS profiling of the MIPE4 collection as inhibitors of Plasmodium falciparum (3D7) proliferation (AID 743344).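 Further: scaled between DMSO vehicle wells and 0.29 µM artemisinin as full inhibition.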 Particulars: P. falciparum 3D7 in erythrocytes, SYBR Green DNA fluorescence, 72 h; at 28.5 µM (top of the series) unless noted. A digest of the protocol: as §1
The nature of test [4]: qHTS profiling of the MIPE4 collection as inhibitors of Plasmodium falciparum (DD2) proliferation (AID 743345). Particulars: P. falciparum Dd2 in erythrocytes, SYBR Green DNA, 72 h; at 28.5 µM (top of the series) unless noted. A digest of the protocol:
as §1

The nature of test [5]: qHTS profiling of the MIPE4 collection as inhibitors of Plasmodium falciparum (DD2) proliferation (Rep 2) (AID 743346). Particulars: P. falciparum Dd2 in erythrocytes, SYBR Green DNA, 72 h; at 28.5 µM (top of the series) unless noted. An outline of the steps:
as §1

A short description of test [6]: qHTS profiling of the MIPE4 collection as inhibitors of Plasmodium falciparum (HB3) proliferation (AID 743347).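 Further: plate controls were DMSO vehicle wells for no effect and artemisinin wells for full effect.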 Particulars: P. falciparum HB3 in erythrocytes, SYBR Green DNA, 72 h; at 28.5 µM (top of the series) unless noted. A digest of the protocol: as §1
Test [7] in a line: High-throughput drug toxicity screening in the BPDCN cell line Gen2.2 (AID 1224824).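 Further: cells exposed to compounds for 48 h before reading.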 Particulars: Gen2.2 BPDCN cells; at 45.8 µM (top of the series) unless noted. A digest of the protocol: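 Gen2.2 cells, 500 per well in phenol red-free RPMI with 10% FBS, exposed to compounds 48 h at 37 C, 5% CO2; viability by CellTiter-Glo luminescence. Percent activity scaled to DMSO (100%) and 9.2 uM bortezomib final (0%).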

Test [8] can be described thus: High-throughput drug toxicity screening in the BPDCN cell line Cal-1 (AID 1224825). Particulars: Cal-1 BPDCN cell viability, qHTS; at 45.8 µM (top of the series) unless noted. A digest of the protocol:
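Viability of the BPDCN line Cal-1 is measured as ATP-based luminescence (CellTiter-Glo) following 48 h incubation with compounds. Percent activity uses DMSO-treated wells as 100% and 9.2 uM bortezomib as 0%.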

A short description of test [9]: qHTS profiling for inhibitors of Plasmodium falciparum (HB3) proliferation (AID 743324).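 Further: 100% = DMSO vehicle wells and 0% = artemisinin-treated control wells.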 Particulars: Plasmodium falciparum HB3 blood-stage proliferation; at 28.7 µM (top of the series). A digest of the protocol:
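SYBR Green fluorescence (485 ex/535 em) of lysed cultures, incubated overnight at room temperature in the dark, quantifies parasite DNA. Infected erythrocytes at 0.3% parasitemia and 2.5% hematocrit were exposed 72 h; values normalized to DMSO and 0.29 uM artemisinin controls.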

As to `COCCn1c2c([n+](Cc3cnccn3)c1C)C(=O)c1ccccc1C2=O`, the remaining parasite growth % (stronger effect = lower value) in [1] was -1.59%. In addition, in test [2], the activity, percent of control was -0.193%. Also, in [3], the parasite growth, % of DMSO control was determined as 9.02%. The parasite growth remaining, % of DMSO control (lower = more inhibition) in test [4] came out at 6.3%. In test [5], this compound gave a parasite growth, % of control (lower = inhibition) of 11.6%. The growth, % of control in [6] is 6.61%. Moreover, the cell viability, % of control (lower = more cytotoxic) in test [7] worked out at 9.73%. Moreover, the viability (% of control) in [8] was determined as 3.5%.

As to `CCCCCN(CCC12CC3CC(CC(C3)C1)C2)C(=O)NCCCc1ccncc1`, in test [1], the remaining parasite growth % (stronger effect = lower value) turned out to be 7.44%. Further, in [2], the activity, percent of control turned out to be 32.6%. The remaining proliferation (% of control), lower = more inhibition in test [9] is 7.47%. This compound yielded a parasite growth, % of DMSO control in [3] of 6.26%. Besides, the parasite growth remaining, % of DMSO control (lower = more inhibition) in [4] was 11.7%. In test [5], this compound yielded a parasite growth, % of control (lower = inhibition) of 13.6%. This compound also gave a growth, % of control in [6] of 6.74%. Moreover, the cell viability, % of control (lower = more cytotoxic) in test [7] is 111%. In addition, the viability (% of control) in test [8] was determined as 94.4%.

Regarding `CC(C)c1ccccc1Cc1cc(C(=O)Nc2ccc(S(=O)(=O)c3ccccc3C(C)(C)C)cc2)c(O)c(O)c1O`, in [1], the remaining parasite growth % (stronger effect = lower value) is 0.404%. The activity, percent of control in [2] is 2.09%. In test [3], the parasite growth, % of DMSO control is 5.18%. In test [4], the parasite growth remaining, % of DMSO control (lower = more inhibition) stood at 6.18%. Moreover, the parasite growth, % of control (lower = inhibition) in [5] turned out to be 11.2%. Also, in test [7], the cell viability, % of control (lower = more cytotoxic) turned out to be 20.8%. Also, the viability (% of control) in test [8] came to 14.8%.

For the compound `NC(=O)c1c(OCc2c(F)cc(Br)cc2F)nsc1NC(=O)NCCCCN1CCCC1`, the remaining parasite growth % (stronger effect = lower value) in test [1] was -0.239%. Moreover, the activity, percent of control in test [2] came to 17.3%. In addition, the remaining proliferation (% of control), lower = more inhibition in test [9] came out at 2.02%. In [3], this compound showed a parasite growth, % of DMSO control of 47.5%. Besides, the parasite growth, % of control (lower = inhibition) in test [5] stood at 42.1%. The compound also had a growth, % of control in test [6] of 5.84%. Also, in [7], the cell viability, % of control (lower = more cytotoxic) amounted to 24.4%. In test [8], the viability (% of control) is 4.13%.

`CC(=O)SC[C@@H](C)C(=O)N1CCC[C@H]1C(=O)N[C@@H](Cc1ccccc1)C(=O)O`: in test [1], the remaining parasite growth % (stronger effect = lower value) was found to be 106%. Besides, the activity, percent of control in [2] is 103%. Also, the parasite growth, % of DMSO control in [3] stood at 100%. Further, the parasite growth remaining, % of DMSO control (lower = more inhibition) in test [4] was determined as 102%. Also, the parasite growth, % of control (lower = inhibition) in test [5] was 69.5%. Besides, in test [7], the cell viability, % of control (lower = more cytotoxic) was found to be 132%. The viability (% of control) in test [8] came out at 123%.

As for `N#CCNC(=O)c1ccc(-c2ccnc(Nc3ccc(N4CCOCC4)cc3)n2)cc1`, the remaining parasite growth % (stronger effect = lower value) in [1] stood at 5.35%. Moreover, in [2], the activity, percent of control worked out at 14%. Besides, in test [9], the remaining proliferation (% of control), lower = more inhibition came out at 10.2%. This compound also yielded a parasite growth, % of DMSO control in test [3] of 4.16%. In addition, in test [4], the parasite growth remaining, % of DMSO control (lower = more inhibition) amounted to 12.8%. In test [6], the growth, % of control turned out to be 4.94%. In [7], the cell viability, % of control (lower = more cytotoxic) stood at 55.1%. In addition, in test [8], the viability (% of control) came to 32.6%.

As to `CN1CCC(CNc2ccc3ncc(-c4cccc(OC(F)(F)F)c4)n3n2)CC1`, in test [1], the remaining parasite growth % (stronger effect = lower value) is -1.19%. Besides, the activity, percent of control in test [2] was -0.747%. The parasite growth, % of DMSO control in test [3] turned out to be 5.42%. Moreover, in [4], the parasite growth remaining, % of DMSO control (lower = more inhibition) is 6.44%. Moreover, the parasite growth, % of control (lower = inhibition) in test [5] came to 10.4%. For the same compound, in test [7], the cell viability, % of control (lower = more cytotoxic) stood at 11.1%. Besides, the viability (% of control) in [8] came to 7.35%.

Turning to `COc1cc(OC2CCN(C)CC2)ccc1Nc1ncc2c(n1)n(C1CCCC1)c(=O)n2C`, in test [1], the remaining parasite growth % (stronger effect = lower value) is 9.94%. The activity, percent of control in test [2] amounted to 3.56%. In [9], the remaining proliferation (% of control), lower = more inhibition amounted to 1.94%. For the same compound, the parasite growth, % of DMSO control in test [3] is 9.89%. The parasite growth remaining, % of DMSO control (lower = more inhibition) in test [4] amounted to 9.37%. Further, the parasite growth, % of control (lower = inhibition) in [5] stood at 18.2%. The growth, % of control in test [6] worked out at 7.29%. In addition, the cell viability, % of control (lower = more cytotoxic) in [7] is 6.18%. Besides, in [8], the viability (% of control) was determined as 3.73%.
